Experimental data taken from PubChem BioAssay (Tox21).
Inconclusive results are not listed. Activity calls are given as the source filed them. Unless noted, the call rests on the fitted dose curve.

Key:
[1] = biological target: Androgen receptor (Homo sapiens) (UniProt P10275); assay: qHTS assay to identify small molecule agonists of the androgen receptor (AR) signaling pathway in the presence of an antagonist (AID 1259381); further: nearly all actives have a fitted effect of over 15% in size
How it was run: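 AR antagonist background: nilutamide 3.0uM final. Cell line: MDA-kb2, MMTV-driven luciferase, responsive to both AR and GR. Exposure 16hr, 37C, no CO2; ONE-Glo luminescence.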

[2] = biological target: Estrogen receptor (Homo sapiens) (UniProt P03372); assay: qHTS assay to identify small molecule agonists of the estrogen receptor alpha (ER-alpha) signaling pathway in the presence of an antagonist (AID 1259383); further: top concentration of the series differs between compounds; nearly all actives have a fitted effect of over 15% in size
Chain of Estrogen receptor (Homo sapiens) (P03372 whole entry, looked up): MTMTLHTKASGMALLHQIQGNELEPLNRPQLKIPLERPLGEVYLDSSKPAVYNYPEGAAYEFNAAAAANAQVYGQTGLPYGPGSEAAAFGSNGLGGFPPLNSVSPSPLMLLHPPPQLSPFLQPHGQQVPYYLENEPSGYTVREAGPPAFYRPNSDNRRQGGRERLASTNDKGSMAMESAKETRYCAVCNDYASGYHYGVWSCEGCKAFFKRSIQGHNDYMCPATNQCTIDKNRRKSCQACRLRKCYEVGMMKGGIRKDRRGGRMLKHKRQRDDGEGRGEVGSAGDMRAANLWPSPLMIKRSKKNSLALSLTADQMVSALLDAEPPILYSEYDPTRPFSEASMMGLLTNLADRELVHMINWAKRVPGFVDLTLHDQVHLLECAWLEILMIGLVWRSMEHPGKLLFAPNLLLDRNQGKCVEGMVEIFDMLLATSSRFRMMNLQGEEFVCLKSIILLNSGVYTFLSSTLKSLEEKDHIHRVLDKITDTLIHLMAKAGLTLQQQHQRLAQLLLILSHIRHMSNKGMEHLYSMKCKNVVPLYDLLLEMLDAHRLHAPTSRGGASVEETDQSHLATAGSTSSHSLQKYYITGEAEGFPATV
How it was run: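 ER-alpha agonism measured under antagonist challenge: 10.0nM ICI-182,780 (final) plus compound, 15 concentrations, 22hr, VM7Luc4E2 ERE-luciferase cells. Read by luminescence.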

[3] = qHTS assay to identify small molecule agonists or antagonists of the thyroid stimulating hormone receptor (TSHR) signaling pathway - wild type cell line counter screen (AID 1259384)
How it was run: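 Wild-type Hek293 cells, 800/well, 18 h at 37C, then compound with Ro20-1724 for 30 min RT. cAMP by HTRF (cAMP-d2/anti-cAMP cryptate), 1 h RT, fluorescence read. 15 concentrations, triplicates.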

[4] = biological target: Thyrotropin receptor (Homo sapiens) (UniProt P16473); assay: qHTS assay to identify small molecule antagonists of the thyroid stimulating hormone receptor (TSHR) signaling pathway (AID 1259385); further: nearly all actives have a fitted effect of over 20% in size
Chain of Thyrotropin receptor (Homo sapiens) (P16473 whole entry, looked up): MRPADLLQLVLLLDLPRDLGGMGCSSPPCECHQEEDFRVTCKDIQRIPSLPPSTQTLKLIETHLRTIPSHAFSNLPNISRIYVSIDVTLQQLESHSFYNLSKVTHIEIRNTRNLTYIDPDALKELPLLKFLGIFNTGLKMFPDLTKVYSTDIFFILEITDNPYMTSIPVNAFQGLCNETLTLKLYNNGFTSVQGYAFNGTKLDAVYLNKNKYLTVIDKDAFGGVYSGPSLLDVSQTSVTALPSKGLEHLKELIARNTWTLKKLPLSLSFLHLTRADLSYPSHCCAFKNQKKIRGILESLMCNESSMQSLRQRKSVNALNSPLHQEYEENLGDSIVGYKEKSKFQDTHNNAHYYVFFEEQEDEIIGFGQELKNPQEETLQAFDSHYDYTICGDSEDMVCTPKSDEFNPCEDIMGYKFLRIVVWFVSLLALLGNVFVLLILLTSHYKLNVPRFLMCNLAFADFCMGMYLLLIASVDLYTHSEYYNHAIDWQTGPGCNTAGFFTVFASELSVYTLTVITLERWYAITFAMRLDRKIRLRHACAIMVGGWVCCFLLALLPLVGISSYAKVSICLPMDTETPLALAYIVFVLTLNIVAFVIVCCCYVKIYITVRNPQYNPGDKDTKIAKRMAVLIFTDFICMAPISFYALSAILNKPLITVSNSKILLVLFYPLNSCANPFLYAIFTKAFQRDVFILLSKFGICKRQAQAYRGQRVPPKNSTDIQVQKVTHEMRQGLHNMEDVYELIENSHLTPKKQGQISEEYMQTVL
How it was run: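 TSHR-HEK293 cells (800/well) plated 18 h, then compounds with Ro20-1724 and TSH at 1.5 ng/mL final, 30 min at room temperature. cAMP quantified by HTRF (cAMP-d2/anti-cAMP-cryptate, 1 h); 15 concentrations in triplicate.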

[5] = qHTS assay to identify small molecule agonists of the estrogen receptor alpha (ER-alpha) signaling pathway in the presence of an antagonist - cell viability counter screen (AID 1259386; active means well fitted curve in the direction sought with a large enough effect in the repeat runs; an effect the other way counts as inactive or inconclusive;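 further: series mostly up to about 92 µM; cells exposed to compounds for 22 h at 37 °C before the viability read; nearly all actives have a fitted effect of over 30% in size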)
How it was run: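 Steps: 5-day stripped-FBS culture; seed and incubate 24hr; add ICI-182,780 (10.0nM final); pin 15-point compound titration; incubate 22hr at 37C; add CellTiter-Fluor at 21hr; read fluorescence.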

[6] = biological target: Progesterone receptor (Homo sapiens) (UniProt P06401); assay: qHTS assay to identify small molecule agonists of the progesterone receptor (PR) signaling pathway (AID 1346784); further: nearly all actives have a fitted effect of over 30% in size; further: potency means the concentration at half of the fitted maximal effect
Chain of Progesterone receptor (Homo sapiens) (P06401 whole entry, looked up): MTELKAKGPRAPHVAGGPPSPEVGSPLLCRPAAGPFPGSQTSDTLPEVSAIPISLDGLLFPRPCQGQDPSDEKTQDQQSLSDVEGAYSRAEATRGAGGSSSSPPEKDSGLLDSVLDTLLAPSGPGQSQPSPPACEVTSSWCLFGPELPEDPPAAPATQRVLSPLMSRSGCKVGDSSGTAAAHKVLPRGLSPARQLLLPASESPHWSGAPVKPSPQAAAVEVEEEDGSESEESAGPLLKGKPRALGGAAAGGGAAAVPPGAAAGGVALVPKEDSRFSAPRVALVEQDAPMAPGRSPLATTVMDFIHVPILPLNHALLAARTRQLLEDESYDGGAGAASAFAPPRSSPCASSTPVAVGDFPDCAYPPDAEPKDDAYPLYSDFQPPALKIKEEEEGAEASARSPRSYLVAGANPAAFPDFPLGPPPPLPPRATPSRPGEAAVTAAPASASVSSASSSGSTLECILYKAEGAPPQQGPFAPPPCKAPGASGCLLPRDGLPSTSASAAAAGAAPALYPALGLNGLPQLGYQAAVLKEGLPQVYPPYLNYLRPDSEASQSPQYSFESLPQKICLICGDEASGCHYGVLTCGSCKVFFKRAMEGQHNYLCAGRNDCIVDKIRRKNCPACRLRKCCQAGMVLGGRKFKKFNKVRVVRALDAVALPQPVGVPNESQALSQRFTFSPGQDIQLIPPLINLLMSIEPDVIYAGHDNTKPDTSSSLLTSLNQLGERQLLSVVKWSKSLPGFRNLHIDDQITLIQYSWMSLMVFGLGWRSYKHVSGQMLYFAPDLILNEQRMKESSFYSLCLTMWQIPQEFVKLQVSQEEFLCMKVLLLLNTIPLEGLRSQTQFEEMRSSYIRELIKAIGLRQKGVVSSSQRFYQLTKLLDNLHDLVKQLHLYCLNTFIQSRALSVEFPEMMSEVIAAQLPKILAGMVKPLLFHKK
How it was run: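 Using charcoal-stripped serum (2%) to limit endogenous steroids, PR-UAS-bla HEK 293T cells received compounds for 16 hr at 37C after 6 hr plating; beta-lactamase FRET fluorescence was recorded following 2 hr substrate loading at room temperature.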

[7] = biological target: Progesterone receptor (Homo sapiens) (UniProt P06401); assay: qHTS assay to identify small molecule antagonists of the progesterone receptor (PR) signaling pathway (AID 1346795; active means well fitted inhibition curve with a large enough effect in the signal ratio in the repeat runs, not every such curve was filed as active; the % refers to the signal ratio)
How it was run: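 Inhibition of R5020-induced (1 nM final) beta-lactamase reporter signal in PR-UAS-bla HEK293T cells was scored by FRET fluorescence after overnight (16 hr) compound treatment.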

[8] = qHTS assay to identify small molecule antagonists of the progesterone receptor (PR) signaling pathway - cell viability counter screen (AID 1346798; active means well fitted curve in the direction sought with a large enough effect in the repeat runs; an effect the other way counts as inactive or inconclusive; further: series mostly up to about 92 µM; nearly all actives have a fitted effect of over 50% in size)
How it was run: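 ATP content as viability readout: CellTiter-Glo luminescence, 30 min room temperature, in PR-UAS-bla HEK293T cells after 16 hr compound/R5020 treatment at 37C and 5% CO2.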

[9] = qHTS assay to identify small molecule agonists of the progesterone receptor (PR) signaling pathway - cell viability counter screen (AID 1346799); further: nearly all actives have a fitted effect of over 45% in size
How it was run: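 Cytotoxicity in PR-bla HEK293T cells: 16 h compound, 37C; CellTiter-Glo added post-FRET read; luminescence after 30 min RT.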

[10] = qHTS assay to identify small molecule antagonists of the estrogen receptor beta (ER-beta) signaling pathway - cell viability counter screen (AID 1259382; active means well fitted curve in the direction sought with a large enough effect in the repeat runs; an effect the other way counts as inactive or inconclusive;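 further: HEK293T cells carrying ER-beta-UAS-bla reporter stimulated with estradiol; series mostly up to about 92 µM; nearly all actives have a fitted effect of over 55% in size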)
How it was run: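 HEK293T ER-beta-UAS-bla, 2% charcoal-stripped FBS; compounds + 1nM E2 16 hr 37C; CellTiter-Glo luminescence, 30 min RT.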
On the % scale 0 is the no-effect control and ±100 the full control effect.

Chain of Androgen receptor (Homo sapiens) (P10275 whole entry, looked up): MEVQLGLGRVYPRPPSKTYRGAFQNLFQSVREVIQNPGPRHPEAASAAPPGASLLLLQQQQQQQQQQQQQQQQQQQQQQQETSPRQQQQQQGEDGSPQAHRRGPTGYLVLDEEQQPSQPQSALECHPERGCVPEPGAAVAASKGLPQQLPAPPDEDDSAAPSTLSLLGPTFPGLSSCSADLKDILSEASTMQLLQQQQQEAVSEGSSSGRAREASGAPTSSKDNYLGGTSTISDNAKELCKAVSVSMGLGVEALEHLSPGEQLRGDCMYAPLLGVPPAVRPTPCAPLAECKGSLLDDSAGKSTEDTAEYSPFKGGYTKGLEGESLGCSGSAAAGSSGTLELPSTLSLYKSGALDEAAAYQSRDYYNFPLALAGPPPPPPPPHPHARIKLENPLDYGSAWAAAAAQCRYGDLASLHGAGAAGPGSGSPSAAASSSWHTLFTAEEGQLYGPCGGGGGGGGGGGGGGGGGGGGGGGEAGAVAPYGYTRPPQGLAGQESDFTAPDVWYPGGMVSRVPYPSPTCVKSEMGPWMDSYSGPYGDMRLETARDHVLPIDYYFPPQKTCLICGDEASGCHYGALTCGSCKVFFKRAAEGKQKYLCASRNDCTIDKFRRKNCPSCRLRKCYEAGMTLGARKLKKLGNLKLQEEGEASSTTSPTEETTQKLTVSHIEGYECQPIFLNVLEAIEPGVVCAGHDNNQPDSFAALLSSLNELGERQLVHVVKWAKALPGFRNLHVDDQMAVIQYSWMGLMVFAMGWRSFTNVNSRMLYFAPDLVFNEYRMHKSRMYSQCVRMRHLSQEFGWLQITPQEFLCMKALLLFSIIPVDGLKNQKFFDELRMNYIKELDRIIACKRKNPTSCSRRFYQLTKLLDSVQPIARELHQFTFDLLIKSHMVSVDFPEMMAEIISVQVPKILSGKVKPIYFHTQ

CC(=O)OC(C(=O)c1ccccc1)c1ccccc1 (centres undefined)
inactive: outcome [1] | outcome [2] | outcome [3] | outcome [4] | Potency [5] | Potency [6] | Potency [7] | Potency [8] | Potency [9]

CCCCCCCCCCCCCC(=O)OC
inactive: outcome [1] | outcome [2] | outcome [3] | outcome [4] | Potency [5] | Potency [6] | Potency [7] | Potency [9]

OC(CCN1CCCCC1)(c1ccccc1)c1ccccc1
inactive: outcome [1] | outcome [10] | outcome [2] | Potency [7] | Potency [8] | Potency [9]

Nc1ccc(S(=O)(=O)Nc2ccccn2)cc1
inactive: outcome [1] | outcome [10] | outcome [2] | outcome [3] | Potency [5] | Potency [6] | Potency [7] | Potency [9]

Nc1ccnc(=O)[nH]1
inactive: outcome [1] | outcome [10] | outcome [2] | outcome [3] | outcome [4] | Potency [5] | Potency [7] | Potency [8] | Potency [9]

COc1cccc2sc(N)nc12
active: Potency [6] 43.5 µM
inactive: outcome [1] | outcome [10] | outcome [2] | outcome [3] | outcome [4] | Potency [5] | Potency [7] | Potency [9]

CCCCCCCCCCC
inactive: outcome [1] | outcome [10] | outcome [2] | outcome [3] | Potency [5] | Potency [6] | Potency [7]

CCN(CC)C(=O)C1CN2CCc3cc(OC)c(OC)cc3C2CC1OC(C)=O (centres undefined)
inactive: outcome [1] | outcome [10] | outcome [2] | outcome [3] | outcome [4] | Potency [5] | Potency [6] | Potency [7] | Potency [8] | Potency [9]

O=C1OC(=O)c2cc(Oc3ccc4c(c3)C(=O)OC4=O)ccc21
inactive: outcome [1] | outcome [2] | outcome [3] | outcome [4] | Potency [5] | Potency [6] | Potency [7] | Potency [9]

CCC(C)(C)C1CCC(=O)CC1
inactive: outcome [1] | outcome [10] | outcome [2] | outcome [3] | outcome [4] | Potency [5] | Potency [6] | Potency [7] | Potency [8] | Potency [9]

C=CCCCCCCCCCCC
inactive: activation [1] 2.68% [at 8.39 µM] | activation [2] 0.334% [at 8.39 µM] | cAMP activity change [3] 1.9% [at 8.39 µM] | activity change, negative = cytotoxicity [5] -2.37% [at 8.39 µM] | activation [6] -0.805% [at 8.39 µM] | activity change, negative = inhibition [7] 5.07% [at 8.39 µM] | activity change, negative = cytotoxicity [8] -5.87% [at 8.39 µM] | activity change, negative = cytotoxicity [9] -1.19% [at 8.39 µM]

Nc1cc(C(=O)O)ccc1Cl
inactive: outcome [1] | outcome [10] | outcome [2] | outcome [3] | outcome [4] | Potency [5] | Potency [6] | Potency [7] | Potency [8] | Potency [9]

Cc1ncc([N+](=O)[O-])n1CC(O)CCl (centres undefined)
inactive: outcome [1] | outcome [10] | outcome [3] | outcome [4] | Potency [5] | Potency [7] | Potency [8] | Potency [9]

CCCCCCCCCCCCCCCCI
inactive: activation [1] 0.857% [at 19 µM] | activity change, negative = cytotoxicity [10] -0.0745% [at 19 µM] | cAMP activity change [3] 5% [at 18.9 µM] | activity change, negative = inhibition [4] -4.61% [at 19 µM] | activity change, negative = cytotoxicity [5] -3.61% [at 19 µM] | activation [6] 0.0661% [at 19 µM] | activity change, negative = inhibition [7] -3.13% [at 18.9 µM] | activity change, negative = cytotoxicity [8] 17.5% [at 18.9 µM] | activity change, negative = cytotoxicity [9] -9.05% [at 19 µM]

O=C(O)c1ccccc1C(=O)Nc1ccc(S(=O)(=O)Nc2nccs2)cc1
inactive: outcome [1] | outcome [10] | Potency [5] | Potency [6] | Potency [7] | Potency [8] | Potency [9]

O=C(O)c1ccccc1C(=O)OCc1ccccc1
inactive: outcome [1] | outcome [10] | outcome [3] | outcome [4] | Potency [5] | Potency [6] | Potency [7] | Potency [8] | Potency [9]

O=C1c2ccccc2-c2ccccc21
inactive: outcome [1] | outcome [10] | outcome [3] | outcome [4] | Potency [5] | Potency [6] | Potency [7] | Potency [8] | Potency [9]

CC(=O)N1CCN(c2ccc(O)cc2)CC1
inactive: outcome [1] | outcome [10] | outcome [2] | outcome [3] | outcome [4] | Potency [5] | Potency [6] | Potency [7] | Potency [8] | Potency [9]

CC(C)C(=O)Nc1cccc(C(F)(F)F)c1
inactive: outcome [1] | outcome [10] | outcome [2] | Potency [5] | Potency [7] | Potency [8] | Potency [9]

O=CN1CCOCC1
inactive: outcome [1] | outcome [10] | outcome [2] | outcome [3] | outcome [4] | Potency [5] | Potency [6] | Potency [7] | Potency [8] | Potency [9]

CC(=O)OC[C@H]1O[C@@H](OC(C)=O)[C@H](OC(C)=O)[C@@H]1OC(C)=O
inactive: outcome [1] | outcome [2] | outcome [3] | outcome [4] | Potency [5] | Potency [6] | Potency [7] | Potency [9]

CNC(=O)NC
inactive: outcome [1] | outcome [2] | Potency [5] | Potency [7] | Potency [8] | Potency [9]

COC(OC)C(C)c1ccccc1 (centres undefined)
inactive: outcome [1] | outcome [10] | outcome [2] | outcome [4] | Potency [5] | Potency [6] | Potency [7] | Potency [8] | Potency [9]

CN[C@@H]1[C@H](O)[C@H](NC)[C@H]2O[C@@]3(O)C(=O)C[C@@H](C)O[C@H]3O[C@@H]2[C@H]1O
inactive: outcome [1] | outcome [10] | outcome [2] | outcome [3] | outcome [4] | Potency [5] | Potency [6] | Potency [7] | Potency [8] | Potency [9]
